# Laboratory results as given in PubChem BioAssay (Tox21).
# Records with an inconclusive call do not appear. A call without a number means that no potency is given here. Unmarked numbers belong to inactive results. Calls of active or inactive are those of the source. The call rests on the fitted dose curve.
# Assay: p53 small molecule agonists, cell-based qHTS assay with human liver microsomes: qHTS cell viability counter screen (AID 1963579); further: nearly all actives have a fitted effect of over 45% in size
# Settings: p53RE-bla HCT-116 viability, ATP luminescence, 16 h, HLM; series mostly up to 66 µM
# Description: National Center for Advancing Translational Sciences [NCATS]
# Division of Preclinical Innovation [DPI]
# U.S. Environmental Protection Agency [EPA]
# National Institutes of Environmental Health Sciences [NIEHS]
# National Toxicology Program [NTP]
# U.S. Food and Drug Administration [FDA]
# p53, a tumor suppressor protein, is activated following cellular insult, including DNA damage and other cellular stresses. The activation of p53 regulates cell fate by inducing DNA repair, cell cycle arrest, apoptosis, or cellular senescence. The activation of p53, therefore, is a good indicator of DNA damage and other cellular stresses. […] The activation of the reporter gene under culture conditions can be detected by fluorescence intensity. This cell line was used to screen the Tox21 10K compound library in the condition of presence of human liver microsomes and to identify agonists that activate the p53 signaling pathway after in vitro metabolic activation (Ooka et al., Archive of Toxicology 96:1975-1987, 2022).
# Tox21 Assay Protocol Summary:
# The p53RE-bla cells were dispensed at 4,000cells/3ul/well in 1536-well black-clear bottom plates. After the assay plates were incubated at 37 C, 5% CO2 incubator for 5 hours, 23 nL of compounds dissolved in DMSO, positive controls or DMSO only was transferred to the assay plate. Following compound addition, 3 uL of human liver microsomes (XenoTech, Kansas City, KS) at final concentration of 0.5 mg/mL and 1uL of B-Nicotinamide adenine dinucleotide 2'-phosphate (NADPH) at final concentration of 0.5 mg/mL were transferred to the assay plate. The plates were incubated at 37 C for 16 hours. 1 uL of LiveBLAzer detection mixture was added to each well and the plates were incubated at room temperature in the dark for 2 h. Fluorescence intensity at 460 and 530 nm emission and 405 nm excitation were measured by an Envision plate reader. For cell viability readout that measures cytotoxicity, 4 ul/well of CellTiter-Glo reagent was added into the assay plates using a Flying Reagent Dispenser. After 30 min incubation at room temperature, the luminescence intensity in the plates was measured using a ViewLux plate reader.
# Potency means the concentration at half of the fitted maximal effect.
SMILES,Potency,"activity change, negative = cytotoxicity"
C[C@H]1[C@H](NC(=O)/C(=N/OC(C)(C)C(=O)O)c2csc(N)n2)C(=O)N1S(=O)(=O)O (stereo in doubt),inactive,–
CCCCC[Si](OCC)(OCC)OCC,inactive,–
NNC(=O)CP(=O)(c1ccccc1)c1ccccc1,inactive,–
Cc1onc(-c2c(Cl)cccc2Cl)c1C(=O)N[C@@H]1C(=O)N2[C@@H]1SC(C)(C)[C@@H]2C(=O)O,inactive,–
CC(=O)C(=O)CC(C)C,inactive,–
O=C1C=CC(=O)N1c1cccc(N2C(=O)C=CC2=O)c1,40.8 µM (active),–
CCOCCn1c(N2CCCN(C)CC2)nc2ccccc21,inactive,–
CC(C)=CCCC(C)CC(=O)O (stereo not given),inactive,–
CCCCCCC[N+](CC)(CC)CCCCc1ccc(Cl)cc1,inactive,–
NC(=O)N1C(=O)C(C(=O)c2cc(Cl)cs2)c2cc(F)c(Cl)cc21 (stereo not given),inactive,–
Nc1ccc(N=Nc2ccc(N)cc2)cc1,inactive,–
O=C(O)CC(=O)C(=O)O,inactive,–
NC(N)=NS(=O)(=O)c1ccc(N)cc1,inactive,–
CCCCOC(=O)c1ccccc1C(=O)OCC(CC)CCCC (stereo not given),inactive,–
NNc1nc(-c2ccccc2)cs1,inactive,–
CC[C@H]1O[C@]2(CC[C@@H]1C)C[C@@H]1C[C@@H](C/C=C(\C)C[C@@H](C)/C=C/C=C3\CO[C@@H]4[C@H](O)C(C)=C[C@@H](C(=O)O1)[C@]34O)O2,inactive,–
COc1cc2ncnc(Nc3cccc(Cl)c3)c2cc1OC,–,-15.6% [at 13.5 µM]
COC(=O)C1=C(C)NC(C)=C(C(=O)OCCCN2CCC(c3ccccc3)(c3ccccc3)CC2)C1c1cccc([N+](=O)[O-])c1 (stereo not given),inactive,–
CC(C(=O)O)c1ccc2c(c1)[nH]c1ccc(Cl)cc12 (stereo not given),inactive,–
CC(C)COC(=O)COc1ccc(Cl)cc1Cl,inactive,–

SMILES,Potency,"activity change, negative = cytotoxicity"
COC(=O)CCSCCC(=O)OC,inactive,–
CCOc1ccc(OCC)c(Cl)c1,inactive,–
O=C(Nc1ccc(C(=O)O)c(O)c1)c1ccccc1,inactive,–
NCCCN(CCO)CCO,inactive,–
CCOC(=O)C(C)Oc1ccc(Oc2nc3ccc(Cl)cc3o2)cc1 (stereo not given),inactive,–
NS(=O)(=O)c1cc2c(cc1Cl)NC(CSCc1ccccc1)=NS2(=O)=O,inactive,–
Nc1ccc(-c2ccc(F)cc2)cc1,inactive,–
COc1cc(C)nc(-n2nc(C)cc2OC)n1,inactive,–
Cc1ccc(O)c(N)c1,inactive,–
Sc1nc(S)nc(S)n1,inactive,–
C[C@H]1O[C@@H](O[C@H]2CC[C@@]3(C)[C@H](CC[C@@H]4[C@@H]3C[C@@H](O)[C@]3(C)[C@@H](C5=CC(=O)OC5)CC[C@]43O)C2)C[C@H](O)[C@@H]1O[C@H]1C[C@H](O)[C@H](O[C@H]2C[C@H](O)[C@H](O[C@@H]3O[C@H](CO)[C@@H](O)[C@H](O)[C@H]3O)[C@@H](C)O2)[C@@H](C)O1,inactive,–
Cc1cc(C(=C2C=CC(=Nc3ccc(S(=O)(=O)O)cc3S(=O)(=O)O)C=C2)c2ccc(Nc3ccc(S(=O)(=O)O)cc3)cc2)ccc1N,inactive,–
CN(C)[C@@H]1C(=O)C(C(N)=O)=C(O)[C@@]2(O)C(=O)C3=C(O)c4c(O)ccc(Cl)c4[C@@H](O)[C@H]3C[C@@H]12,inactive,–
CC(=O)NNC(C)=O,inactive,–
O=C1N=C(O)CN1/N=C/c1ccc(-c2ccc([N+](=O)[O-])cc2)o1,inactive,–
OC12N=C(c3ccccc3)SC1Cc1cc(Cl)ccc12 (stereo not given),inactive,–
CC(C)(C)c1ccc(OCC2CO2)cc1 (stereo not given),inactive,–
CCOC(=O)OCC,inactive,–
c1cc(C(c2ccc(OCC3CO3)cc2)c2ccc(OCC3CO3)cc2)ccc1OCC1CO1 (stereo not given),inactive,–
CC(=O)OC(C)C[N+](C)(C)C (stereo not given),inactive,–
